# Source: PubChem BioAssay (NCI)
# This is part of a sample that, as a whole, favours compounds with a hit. Of some 83,000 tested, about 20% had one in any assay.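 Negative percent growth values reflect cell death: -40 means 40% of the cells present at the start died, and -100 means all died.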 Unmarked numbers belong to inactive results. Activity calls are given as the source filed them.
# Tested on: A549/ATCC NSCLC
# Experiment: NCI-60 one-dose screen, 48 h (100 = growth as untreated, 0 = no growth, -100 = all killed)
# Conditions: 10 µM unless noted
# Protocol: Growth inhibition of the A549/ATCC human Non-Small Cell Lung tumor cell line is measured as a screen for anti-cancer activity. Cells are grown in 96 well plates and exposed to the test compound for 48 hours. Compounds are tested at a single concentration, which is 10^-5 M for most compounds. The reported endpoint is percent growth (GI% or GIPRCNT), where numbers from 0 - 100% represent growth inhibition, and numbers from -100% - 0 represent cell death. For example, a value of 40 represents 60% growth inhibition. A value of 0 means no net growth occurred over the course of the experiment. A value of -40 indicates 40% of cells at the beginning of the experiment died by the end of the experiment. A value of -100 means all cells are dead at the end of the experiment.
# NCI-60 Human Tumor Cell Lines Screen was performed using the standard one-dose NCI protocol, which is described in more detail at https://dtp.cancer.gov/discovery_development/nci-60/default.htm.
# Compounds with GIPRCNT values below 10 were considered active. Activity score was based on GIPRCNT using the following formula: […]
# Score is 0 for GIPRCNT values of 100 or above, 50 for GIPRCNT values of 0, and 100 for GIPRCNT values of -100.
row,Structure (SMILES),growth
1,CCCCc1ccc(NS(=O)(=O)c2cc3c4c(c2)CCN4C(=O)CC3)cc1,10.6%
2,O=c1oc2ccc(-c3ccc(F)cc3F)cc2c(=O)n1-c1ccc(Cl)c(C(F)(F)F)c1,7.35% (active)
3,O=Nc1c(O)ccc2ccccc12.O=Nc1c(O)ccc2ccccc12.O=Nc1c([O-])ccc2ccccc12.[Fe+3],106%
4,COC(=O)/C(CCC=C(C)C)=C1\[C@@H](OC(C)=O)C[C@@]2(C)[C@H]1C[C@@H](O)[C@H]1[C@@]3(C)CC[C@H](NCCO)[C@@H](C)[C@@H]3CC[C@@]12C,109%
5,O=c1c2cc(F)ccc2sc2c(NCCN3CCCC3)nc3ccccc3c12,53.7%
6,COc1cc(NC(=O)CCSc2nc3ccccc3c(=O)n2Cc2ccccc2)cc(OC)c1OC,72.7%
7,CCOC(=O)c1cc2c(n1Cc1ccccc1)-c1oncc1CCC2,59.2%
8,O=C(COc1cc(O)c2c(=O)cc(-c3ccccc3)oc2c1)Nc1ccccc1,84.6%
9,COCCN(C(=O)Cc1cccs1)C(C(=O)NCc1ccc(OC)cc1)c1ccc(C(C)C)cc1 (stereo not given),87.2%
10,CNCCNc1nc2ccccc2c2c(=O)c3cc(OC)ccc3sc12,24.6%
11,Cc1cccc2c(=O)c3c(sc12)c(NCCN)nc1ccccc13,-75.2% (active)
12,FC(F)(F)c1cccc(Nc2nc(-c3ccccc3)nc3ncccc23)c1,82.3%
13,O=C(CCc1nnc2sc(COc3ccccc3)nn12)c1nc2ncccc2[nH]1,107%
14,CCOC(=O)C1=C(C)c2ccc(OC)c(OC)c2C1,87%
15,O=C(N/N=C/c1ccccc1O)C(=O)Nc1ccc(F)cc1,44.8%
16,COc1ccc(/C(C#N)=C/c2nc3c(N4CCOCC4)nc(Cl)nc3n2C)cc1OC,21.1%
17,Cc1ccc(C(=O)c2oc3ccc4c(C)cc(=O)oc4c3c2C)cc1,14.8%
18,C=CCN1C(=O)/C(=c2\sc3n(c2=O)NC2C(N=3)N(CC)C(=O)N2CC)c2ccccc21 (stereo not given),42.5%
19,CCOC(=O)C1=C(C)N=c2s/c(=C\c3cc(Cl)ccc3O)c(=O)n2C1c1ccc(OC)cc1 (stereo not given),94.9%
20,C[n+]1c2ccccc2nc2ccc(NCCO)cc21,86.2%

row,Structure (SMILES),growth
1,COc1ccc(/C=C2/SC(=O)N(CC(=O)N3CCN(c4cc5c(cc4F)c(=O)c(C(=O)O)cn5C4CC4)CC3)C2=O)cc1,92.2%
2,O=S(=O)(c1ccccc1)n1cc2c(c1-c1ccccc1)CCc1sc(Nc3ccccc3)nc1-2,75.2%
3,Cc1cc(OC(=O)c2ccc([N+](=O)[O-])cc2)nc2[nH]c(=O)sc12,103%
4,NNC(=O)CNC(=O)Nc1n[nH]c(=S)s1,105%
5,CC(C)CCOc1ccc(-c2n[nH]c(C(F)(F)F)c2-c2cncc(C#N)c2)c(O)c1,10.4%
6,CC[C@]1(O)C[C@@H]2CN(CCc3c([nH]c4ccccc34)[C@@](C(=O)OC)(c3cc4c(cc3OC)N(C)[C@H]3[C@@](O)(C(=O)OC)[C@H](OC(C)=O)[C@]5(CC)C=CCN6CC[C@]43[C@@H]65)C2)C1,17.8%
7,O=c1oc2ccc(Cl)cc2c(=O)n1-c1cc(C(F)(F)F)cc(C(F)(F)F)c1,6.11% (active)
8,CCN(CC)c1cc(C)c2cc(NC(=O)c3cccc(OC)c3)ccc2n1,80%
9,COc1ccc(C(=O)C2CC2c2ccc(Cl)cc2)cc1 (stereo not given),82.8%
10,CNC(=O)c1cc(Oc2ccc(CC(=O)Nc3cc(C(C)(C)C)cn3C)cc2)ccn1,68.9%
11,Cc1[nH]c2ccccc2c(=O)c1CC=C(Cl)Cl,16.9%
12,O=C1N=c2ccccc2=C1c1sc(=Nc2ccccc2)n(Nc2ccccc2)c1O,108%
13,COc1ccc(Cn2c(Br)c3c(c2-c2cc(OC)c(OC)c(OC)c2)CCc2sc(NC(=O)c4ccc(OC)cc4)nc2-3)cc1,94.2%
14,CCc1ccc(CNCC(O)c2ccccc2)cc1 (stereo not given),73.8%
15,COc1nc2c(c(=O)n1C)N=C1c3ccccc3C(=O)C1C(c1ccccc1)N2 (stereo not given),91.5%
16,Cc1ccc2sc3c(NCCCNCCO)nc4ccccc4c3c(=O)c2c1,0.19% (active)
17,O=C(NN1C(=O)CSC1c1ccc(Cl)cc1)c1[nH]c2ccc(F)cc2c1-c1ccccc1 (stereo not given),26.9%
18,Cc1ccc2c(n1)C(=O)C(Oc1ccc(Br)cc1)=CC2=O,100%
19,Cc1ccc(Nc2nc(N)c3ccccc3n2)cc1Cl,48.1%
20,O=NN(Cc1cccnc1)C(=O)NC1CCCCC1,93.9%
